HP1b chromo inh: blocks HP1-beta chromodomain binding to methylated histone tails. P83916. AlphaScreen HP1-beta / biotin-H3K9me3 peptide binding. Potency, µM (titrated, usually from 114 µM), inactives show at the top dose activity change, negative = inhibition, actives largely listed as inhibitors. 390,000 compounds, 0.56% hits. AID 540317; note: nearly all actives have a fitted effect of over 70% in size
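HP1-beta protein (50 nM final) preincubated 30 min at room temperature with biotinylated H3(1-18)K9me3 peptide (50 nM) in PBS pH 7.4, 0.01% Tween-20, then compound added for 30 min. AlphaScreen streptavidin donor/nickel chelate acceptor beads (10 ug/mL final), 30 min dark, luminescence read.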
JMJD2A Tudor inh: JMJD2A Tudor domain (human) inhibition | Potency, µM (top dose mostly 114 µM), for the others: at the highest dose activity change, negative = inhibition, hits mostly inhibitors | O75164 | AID 504339 | 390,000 compounds, 4.4% hits | AlphaScreen JMJD2A-Tudor / H3K4me3 peptide binding; note: % is set by controls: 0 for no effect and ±100 for the full control effect; nearly all actives have a fitted effect of over 50% in size
L3MBTL1 inh: inhibitors of human L3MBTL1 | AlphaScreen L3MBTL1–H3K9me1 peptide binding | Potency, µM (highest dose often 57.1 µM), for the others: at the highest dose activity, negative = inhibition, usual class: inhibitors | 230,000 compounds, 0.66% hits | AID 485360; note: % is set by controls: 0 for no effect and ±100 for the full control effect; nearly all actives have a fitted effect of over 60% in size
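Displacement of a biotinylated histone H3(1-15) peptide monomethylated at Lys9 (75 nM) from L3MBTL1 (50 nM) was measured by AlphaScreen after a 30 min room-temperature compound incubation; cefsulodin titration served as intraplate control.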
VDR inhibitor: blocks the human vitamin D receptor; P11473; Potency, µM, for inactives: max response, negative = inhibition, most hits filed as inhibitors; 400,000 compounds, 0.93% hits; AID 504847; VDR-SRC2-3 peptide fluorescence polarization, 2 h; note: % is set by controls: 0 for no effect and ±100 for the full control effect
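Compounds are added to VDR with labelled SRC2-3 coactivator peptide and held 2 h at room temperature. Inhibition of the VDR–peptide interaction is then read as a change in fluorescence polarization.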
BAZ2B block: inhibitors of human BAZ2B bromodomain | Q9UIF8 | AlphaScreen BAZ2B-H3K14Ac peptide displacement | Potency, µM (doses to about 114 µM), inactives show at the highest dose activity change, negative = inhibition, actives largely listed as inhibitors | 360,000 compounds, 4.4% hits | AID 504333; note: % is set by controls: 0 for no effect and ±100 for the full control effect; nearly all actives have a fitted effect of over 60% in size
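Inhibition is scored as reduced AlphaScreen emission. The BAZ2B/b-H3(5-23)K14Ac complex (50 nM each) in PBS pH 7.4, 0.01% Tween-20 meets compound (up to 110 uM) for 30 min at RT before bead addition.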
PLK1 PBD inh: PLK1 (human) polo-box domain binding inhibition. Plk1 PBD binding of FITC phosphopeptide, fluorescence polarization. Potency, µM, without a hit: max response, negative = inhibition, hits mostly inhibitors. 360,000 compounds, 2.8% hits. AID 720504; note: series mostly up to about 57 µM; % is set by controls: 0 for no effect and ±100 for the full control effect; nearly all actives have a fitted effect of over 65% in size
Target sequence (P53350 whole entry, looked up, the tested form may be a part): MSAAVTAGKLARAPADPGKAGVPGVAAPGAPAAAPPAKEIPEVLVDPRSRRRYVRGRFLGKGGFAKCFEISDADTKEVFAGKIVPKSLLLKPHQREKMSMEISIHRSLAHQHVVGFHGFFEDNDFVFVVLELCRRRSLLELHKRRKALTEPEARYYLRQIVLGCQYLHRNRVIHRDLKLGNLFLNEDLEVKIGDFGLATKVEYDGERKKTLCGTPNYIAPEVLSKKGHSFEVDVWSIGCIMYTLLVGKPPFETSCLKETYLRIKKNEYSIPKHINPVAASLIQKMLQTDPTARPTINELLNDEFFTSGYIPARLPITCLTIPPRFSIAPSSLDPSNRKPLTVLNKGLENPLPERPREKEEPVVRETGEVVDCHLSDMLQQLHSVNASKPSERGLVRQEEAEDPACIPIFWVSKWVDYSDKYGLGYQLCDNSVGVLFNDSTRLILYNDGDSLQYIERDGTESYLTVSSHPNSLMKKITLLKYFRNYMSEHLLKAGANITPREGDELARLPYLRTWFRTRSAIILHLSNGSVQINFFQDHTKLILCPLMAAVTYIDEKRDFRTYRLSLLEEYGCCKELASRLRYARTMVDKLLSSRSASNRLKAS
* hit, by the source's call; ? = inconclusive; · = not tested or not shown; [ ] = dose if it differs, or a comment. In the library only some 6.9% were active in any assay of this set; here they are far more common. Calls come from the whole dose curve; as a rule, active = well fitted curve in the direction sought with a large enough effect; inconclusive = small, poorly fitted or top-dose-only effect, or another doubt; inactive = no such curve, though single readings can be large; an effect the other way counts as inactive or inconclusive. Potency is the fitted concentration of half-maximal effect.

SMILES	HP1b chromo inh	JMJD2A Tudor inh	L3MBTL1 inh	VDR inhibitor	BAZ2B block	PLK1 PBD inh
O=C(/C(=C(\[O-])c1ccccc1)[n+]1ccc2ccccc2c1)c1ccc([N+](=O)[O-])cc1	22.0%	-3.8%	-5.4%	1.7%	-5.0%	-3.7%
c1ccc(Oc2c3ccccc3nc3ccccc23)cc1	80.7%	19.4%	·	44.7µM*	9.1%	-6.3%
Cc1ccc2nc3c(nc2c1C)CCCC3	12.5%	-6.1%	·	-1.8%	10.1%	-7.8%
CCc1nc2ccc(C(=O)NCc3ccc(OC)cc3)cn2c1N(C)CCC(C)C	·	·	·	·	·	6.1%
CSc1nc2ccc(NC(=O)c3ccccn3)cc2s1	16.7%	28.2µM*	·	8.0%	2.0%	-13.6%
C#CCOCCOCCOCCNc1nc(N2CCN(C(=O)[C@H]([C@@H](C)CC)n3cc([C@@H](N)CO)nn3)CC2)nc(N2CCN(C(=O)[C@H]([C@@H](C)CC)n3cc([C@@H](N)Cc4ccc(O)cc4)nn3)CC2)n1	2.1%	50.1µM*	-23.2%	0.9%	28.2µM*	-9.8%
Cn1cc(C(=O)C(=O)NC2CC2)c2ccccc21	-25.5%[57 µM]	-24.0%	·	-5.8%	·	26.7µM*
CCN(C(=O)C1CCCN(c2ncnc3onc(-c4ccc(F)cc4)c23)C1)c1ccccc1 (stereo unspecified)	27.8%	-3.6%	·	9.4%	3.1%[57.1 µM]	·
CCOC(=O)c1c(NC(=O)C2CCCO2)sc(C(=O)OC(C)(C)C)c1C (stereo unspecified)	?	?	·	?	6.1%	5.97µM*
COc1cc(C(=O)NCC(=O)N/N=C/c2ccc(-c3cccc([N+](=O)[O-])c3)o2)cc(OC)c1OC	17.8%	-22.1%	·	3.2%	-23.1%	-13.5%
O=c1[nH]cnc2nc3n(c12)CCCCC3	23.7%	-13.6%	·	4.6%	2.9%	2.7%
CC(=O)c1c(C)nn(CCC(=O)O)c1C	?	39.8µM*	-15.9%	?	-3.1%	15µM*
O=[N+]([O-])c1ccc(CN2CCN(c3nc4ccccc4s3)CC2)cc1	-16.5%	-4.9%	·	?	?	-9.2%
N#Cc1cn(CCOc2ccccc2F)c2ccccc12	118.1%	33.9%[57.1 µM]	37.7%	2.8%	52.4%	0.9%
CCOC(=O)n1c(=O)n(Cc2cccc(C)c2)c2ccccc21	-0.3%	?	33.9%	?	16.7%	11.9µM*
CCOC(=O)C1=C(O)/C(=C\c2ccc(CNS(=O)(=O)c3ccc(Br)cc3)o2)N=C1C	-28.2%	56.2µM*	-8.6%	-21.0%	-2.8%	?
CN(C1CCCCC1)S(=O)(=O)c1ccc(Cl)c(C(=O)O)c1	10.0%	?	14.6%	?	-32.1%	18.9µM*
CCCN1C2=C(C(=O)CC(C)(C)C2)C(c2ccc(F)cc2)C2=C1c1ccccc1C2=O (stereo unspecified)	?	-29.6%	·	-14.1%	?	11.9µM*
O=[N+]([O-])c1cc(C(F)(F)F)cc([N+](=O)[O-])c1NCCNC(=S)Nc1cccc(F)c1	-25.0%	39.8µM*	?	-23.0%	17.8µM*	-1.3%
Cc1cc2nc(-c3cc(NC(=O)c4cc5ccccc5o4)ccc3Cl)oc2cc1C	124.5%	-9.8%	·	?	1.2%	·
C#CCN1C(=O)S/C(=C\c2ccc(-c3ccc(C(=O)O)cc3C)o2)C1=O	-27.3%	89.1µM*	5.01µM*	-12.2%	50.1µM*	?
CC(C)(C)c1nnc(N/N=C/c2ccccc2)n(N)c1=O	21.1%	-23.6%	0.4%	-7.8%	5.5%	0.6%
Cc1cc(Cl)nc2c(C(C)C)cccc12	31.0%	27.1%	3.0%	-20.7%	58.0%	16.8µM*
Cc1cccc(-c2nc(S(=O)(=O)c3ccc(F)cc3)c(NCCCN3CCOCC3)o2)c1	?	?	·	-14.7%	70.8µM*	-12.5%
O=C(CNC(=O)c1ccc(-c2ccccc2)cc1)OC(C(=O)Nc1cc(C(F)(F)F)ccc1Cl)c1ccccc1 (stereo unspecified)	·	-7.5%	·	·	·	·
SMILES	HP1b chromo inh	JMJD2A Tudor inh	L3MBTL1 inh	VDR inhibitor	BAZ2B block	PLK1 PBD inh
CC(=O)c1cccc(NC(=O)C2=CC(c3ccc(F)cc3)=NS(=O)(=O)N2C)c1	38.2%	-4.6%	·	2.0%	4.0%	·
CCOC(=O)c1cc2c(ccn2C)n1CC(=O)N(Cc1ccccc1)c1ccccc1	-45.6%	25.1µM*	?	-8.4%	31.6µM*	-6.2%
CCOC(=O)N1CCC(N2Cc3cccc(C(=O)Nc4ccc(N(CC)CC)cc4C)c3C2=O)CC1	?	25.1µM*	·	-3.6%	14.1µM*	-4.5%
O=C(O)C1(c2ccccc2)CCN(S(=O)(=O)c2ccc(Br)cc2)CC1	34.2%	-9.6%	-1.4%[2.29 µM]	-6.2%	-5.9%	-11.9%
CCSC1=NS(=O)(=O)c2ccccc21	·	-5.0%	·	·	·	·
CCOc1ccc(CCNC(=O)c2cnc3sc(N4CCCCCC4)nn3c2=O)cc1	-18.2%	-20.3%	·	-0.3%	-14.3%	·
CCn1c(SC)nnc1-c1nn(-c2ccccc2)ccc1=O	?	3.98µM*	11.2%	-0.5%	?	-8.5%
O=S(=O)(N/N=C\c1ccc2c(c1)OCO2)c1ccc(Cl)cc1	26.7%	-17.6%	0.1%	11.1%	-10.7%	-10.6%
CCOC(=O)C1(Cc2cccc(OC)c2)CCCN(CCO)C1 (stereo unspecified)	15.7%	-13.8%	-2.5%	-14.4%	14.8%	-3.2%
COCC(C)n1c(-c2ccc3c(c2)NC(=O)CO3)csc1=Nc1ccc(OC(F)F)cc1 (stereo unspecified)	?	?	·	2.3%	12.6µM*	1.7%
Cc1ccc(C)c(NC(=O)NCc2ccccn2)c1	26.4%	-12.9%	·	-4.0%	6.4%	6.4%
O=C(/C=C/c1ccc([N+](=O)[O-])s1)N1CCCCC1	18.5%	-21.7%	-16.4%	-1.6%	-33.0%	?
Cc1ccc(C)n1-c1sccc1C(=O)O	?	?	·	31.2%	17.8µM*	3.77µM*
COc1cc(-c2nc3cccc(C)n3c2NCC2CCCO2)ccc1O (stereo unspecified)	6.9%	-15.3%	-2.6%	-2.4%	?	-0.6%
Cn1nc(C(F)(F)F)c(/C=N/OC(=O)c2ccccc2)c1Sc1ccc(Cl)cc1	52.3%	7.5%	·	89.1µM*	1.0%	-5.4%

High-throughput results deposited in PubChem BioAssay by National Center for Advancing Translational Sciences (NCATS).
